Rows were chosen to be rich in hits. Some 7.5% of all compounds tested hit in one or more screens of this group.
SMN2 splice up = increases expression of the SMN2 splice variant | Potency, µM (series often up to 46.1 µM), without a hit: top-dose activity change, positive = activation, usual class: activators | HEK293 SMN2-luciferase splicing reporter, luminescence, 30-36 h | hit rate 2.8% among 210,000; note: % of control where 0% means no effect; nearly all actives have a fitted effect of over 55% in size
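HEK293 cells carry an SMN2 […]–luciferase reporter in which exon 7 inclusion puts luciferase in frame. Cells were plated 10-12 h before compound addition, then incubated 30-36 h at 37C. ONE-Glo luminescence was read; sodium butyrate at 4.5 mM final served as control.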
FLuc counter = counter-screen for miR-21 project: firefly luciferase inhibitors or activators | P08659 | purified FLuc, Km substrates, luminescence inhibition | Potency, µM (doses to about 57.5 µM), inactives show at the highest dose activity change, negative = inhibition, hits mostly inhibitors | hit rate 6.9% among 360,000 | AID 588342;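 note: plate controls were vehicle for no effect and reference inhibitor for full effect; nearly all actives have a fitted effect of over 55% in size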
Target sequence (P08659 whole entry, looked up): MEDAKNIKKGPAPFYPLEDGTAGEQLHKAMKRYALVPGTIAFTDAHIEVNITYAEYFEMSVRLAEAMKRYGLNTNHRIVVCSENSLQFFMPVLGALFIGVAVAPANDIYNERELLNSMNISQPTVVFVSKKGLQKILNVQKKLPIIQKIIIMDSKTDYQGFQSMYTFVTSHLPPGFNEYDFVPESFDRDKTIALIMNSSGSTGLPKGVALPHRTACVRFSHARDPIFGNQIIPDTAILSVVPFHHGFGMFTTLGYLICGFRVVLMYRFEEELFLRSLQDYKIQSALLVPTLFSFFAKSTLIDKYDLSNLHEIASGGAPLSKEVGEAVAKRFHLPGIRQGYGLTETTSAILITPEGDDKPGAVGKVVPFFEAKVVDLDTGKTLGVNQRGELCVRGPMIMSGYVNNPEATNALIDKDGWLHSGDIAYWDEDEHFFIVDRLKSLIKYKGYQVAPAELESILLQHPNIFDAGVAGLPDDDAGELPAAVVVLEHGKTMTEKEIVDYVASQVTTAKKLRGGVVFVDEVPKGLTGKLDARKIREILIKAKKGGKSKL
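Biochemical qHTS of compounds, final roughly 60 µM downward over six points, against 10 nM purified firefly luciferase using Km concentrations of substrates (10 uM D-luciferin, 10 uM ATP) in Tris acetate pH 7.5 buffer; luminescence output.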
KinaseGlo FLuc = counter-screen: inhibitors of Kinase-Glo firefly luciferase. Potency, µM (highest dose often 38.3 µM), for the others: at the top dose activity change, negative = inhibition, most hits filed as inhibitors. hit rate 0.28% among 200,000. Kinase-Glo luciferase, ATP luminescence, 8 min. Q27757. AID 1379; note: % is set by controls: 0 for no effect and ±100 for the full control effect; nearly all actives have a fitted effect of over 60% in size
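Recombinant Kinase-Glo luciferase, 10 uM ATP (linear range), luciferin; imidazole pH 7.2 / KCl / MgCl2 / Tween / BSA buffer; 8 min RT; luminescence.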
ELG1 genotoxic = genotoxicity induction in ELG1-luciferase HEK293T cells; HEK293T ELG1-luciferase reporter, luminescence, 16 h; Potency, µM (top dose mostly 46 µM), inactives show at the highest dose activity change, positive = activation, actives largely listed as activators; hit rate 1.3% among 330,000; note: % of control where 0% means no effect; nearly all actives have a fitted effect of over 60% in size
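Luminescence read-out: rising ELG1-luciferase signal, reflecting elevated ELG1 protein under genetic stress, flags genotoxic compounds. Cells were treated for 16 hr at 37 °C before ONE-Glo detection.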
Rab9 promoter act = activators of Rab9 promoter; Huh7 Rab9 promoter-luciferase reporter, luminescence, 24 h; Potency, µM (doses to about 9.22 µM), inactives show at the highest dose activation, negative = inhibition, hits mostly activators; hit rate 2.8% among 320,000; AID 485297; note: % of control where 0% means no effect; nearly all actives have a fitted effect of over 60% in size
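Huh7 cells stably carrying Rab9 promoter–luciferase reporter, plated 1500 cells/well, compound added after 2 h and incubated 24 h at 37 °C; luciferase luminescence then read after 10 min with detection reagent.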
NPC1 prom act = activators of NPC1 promoter | Huh7 NPC1 promoter luciferase reporter, 24 h | AID 485313 | Potency, µM (doses to about 9.22 µM), for the others: at the highest dose activation, usual class: activators | hit rate 2.4% among 320,000; note: % of control where 0% means no effect; nearly all actives have a fitted effect of over 60% in size
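Luminescence from an NPC1 promoter-driven luciferase reporter in stably transfected Huh7 cells was measured after 24 h compound treatment at 37 °C, followed by 10 min ambient incubation with luciferase detection reagent.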
* hit, by the source's call; ? = inconclusive; nt = not tested or not shown; [ ] = remark or other dose. Calls come from the whole dose curve; as a rule, active = well fitted curve in the direction sought with a large enough effect; inconclusive = small, poorly fitted or top-dose-only effect, or another doubt; inactive = no such curve, though single readings can be large; an effect the other way counts as inactive or inconclusive. Potency is the fitted concentration of half-maximal effect.

SMILES	SMN2 splice up	FLuc counter	KinaseGlo FLuc	ELG1 genotoxic	Rab9 promoter act	NPC1 prom act
Cc1ccccc1C(=O)Oc1ccc2ccc(O)cc2c1	nt	6.75µM*	nt	5.8µM*	-3.0%	?
O=C(Cc1ccccc1)Nc1cccc([N+](=O)[O-])c1	-23.1%	1.9%	3.7%	0.4%	-1.9%	-4.1%
Fc1ccc(COc2cccc3cccnc23)cc1	28.9%	16.9µM*	-2.6%	?	?	?
Cc1c(C)c2ccc(OCC(=O)NCCN3CCOCC3)cc2oc1=O	nt	0.7%	nt	8.6%	3.0%	0.0%
CC(Cc1cccs1)NC(=S)Nc1ccccc1 (stereo not given)	-28.0%	-16.4%	-1.6%	1.5%	-8.7%	2.1%
COc1ccc(C2=NCCn3nc4cc(OC)ccc4c32)cc1	nt	?	nt	7.9%	4.0%	8.4%
COc1ccccc1OCC(=O)Nc1ccccc1C(=O)Nc1cccc(C(=O)O)c1	nt	?	nt	2.7%	5.7%	-5.7%
CN1CCC(=O)N([C@H](CSc2ccc(Br)cc2)c2ccccc2)CC1	nt	16.9µM*	nt	?	?	?
CCn1c2c(c(=O)n3ncc(C(=O)Nc4ccc(F)c(Cl)c4)c13)CN(Cc1ccc(OC)cc1)CC2	nt	-18.9%	nt	nt	nt	nt
CNc1ccc(/C=C(\C#N)c2ccccn2)cc1[N+](=O)[O-]	10µM*	-18.9%	-3.1%	10.3µM*	1.26µM*	2.82µM*
CCOc1ccc(/C=C/C(=O)CCC(=O)O)cc1	nt	1.07µM*	-1.9%	?	0.708µM*	?
Cc1nc(N2CCCCC2)c2sc(=S)n(C)c2n1	-115.7%	1.2%	2.5%	20.6µM*	-10.8%	-1.4%
COc1ccc(-c2csc(NC(=O)Cc3ccccc3F)n2)c(OC)c1	nt	?	nt	1.2%	11.5%	4.8%
Cc1ccc(Nc2nc(C3CC3)cs2)cc1	3.98µM*	3.79µM*	-2.8%	8.2µM*	3.55µM*	3.98µM*
O=C(CSc1nnc(-c2cccc(F)c2)c(-c2cccc(F)c2)n1)NC1CCCCC1	nt	4.2%	nt	nt	nt	nt
Cc1ccc2nc(C(O)C(O)c3nc4ccc(C)cc4[nH]3)[nH]c2c1 (stereo not given)	-7.9%	10.7µM*	-8.0%	?	18.9%	8.1%
c1ccc(OCCOc2ncnc3sccc23)cc1	?	?	-6.5%	16.4µM*	2.82µM*	25.5%
COc1cc(OC)cc(-c2nn[nH]n2)c1	-8.5%	2.1%	1.1%	-2.8%	-6.1%	-0.6%
O=C(N/N=C/c1cccc(OC(=O)c2ccc3c(c2)OCO3)c1)c1cncc(Br)c1	15.8µM*	-5.4%	-4.1%	12.7%	?	18.7%
Cc1ccc2nc(NCCc3ccc(Cl)cc3)c3nncn3c2c1	?	0.2%	nt	-0.2%	-1.6%	-2.4%
CCCC(=O)c1cc2c(cc1NC(=O)c1cccs1)OCCO2	-3.0%	-6.6%	-3.4%	1.8%	14.4%	-0.8%
Cc1ccc(C(=O)OCC(=O)NCCC2=CCCCC2)s1	13.2%	-9.9%	0.8%	-1.3%	-4.7%	0.9%
O=C(O)CCC(=O)/C=C/c1ccccc1	nt	-10.6%	6.9%	-1.5%	11.6%	-2.6%
O=C(Nc1ccc2oc(-c3cc(Br)ccc3Cl)nc2c1)c1ccc2ccccc2c1	-6.5%	-7.5%	nt	nt	nt	nt
CCCCN(C(=O)CSc1nnc(Nc2ccc(C)c(C)c2)s1)c1c(N)n(Cc2ccccc2)c(=O)[nH]c1=O	22.4µM*	1.07µM*	-9.7%	5.5%	3.0%	15.0%
Cc1ccc(Nc2cc(-c3ccccc3)nc(C)n2)cc1	nt	23.9µM*	nt	nt	nt	nt
Cc1cccc(/C=N/NC(=O)c2cc(-c3cccnc3)nc3ccccc23)c1	15.1%	-2.7%	-2.4%	-3.7%	-1.0%	-6.8%
COc1ccc(NC(=O)c2cc(C3CC3)on2)c(OC)c1	20µM*	?	2.2%	18.4µM*	?	?
O=C1C=C(/C=C/c2ccccc2)C[C@@H](c2ccc3c(c2)OCO3)C1	nt	-9.4%	nt	8.2%	-6.7%	-0.2%

High-throughput results deposited in PubChem by National Center for Advancing Translational Sciences (NCATS).
